Source: PubChem BioAssay (NCATS)
Inconclusive results are not listed. Entries that show only a call come without a potency. Calls of active or inactive are those of the source. Calls come from the whole dose curve; as a rule, active = well fitted curve in the direction sought with a large enough effect; inconclusive = small, poorly fitted or top-dose-only effect, or another doubt; inactive = no such curve, though single readings can be large; an effect the other way counts as inactive or inconclusive.

Experiments:
[1] = system: Zika virus NS2B-NS3 protease (linked construct); assay: Confirmatory screen NINDS AMC qHTS for Zika virus inhibitors (AID 1347152); settings: Purified linked NS2B-NS3, AMC substrate fluorescence; series mostly up to 56.6 µM; note: potency is the fitted concentration of half-maximal effect; nearly all actives have a fitted effect of over 70% in size
In short: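 Linked NS2B-NS3 1 nM, Tris pH 8.0/0.01% Tween 20; cpd 15 min RT dark; + Nle-KRR-AMC 10 µM (Km 18.3 µM); read 0 and 15 min, 340/450 nm; %inh vs controls, 4-param Hill.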

[2] = Confirmatory screen GU Rhodamine qHTS for Zika virus inhibitors qHTS (AID 1347157); settings: purified enzyme assay, Rhodamine110 substrate fluorescence, 15 min; series mostly up to 114 µM; note: potency is the fitted concentration of half-maximal effect; nearly all actives have a fitted effect of over 70% in size
In short: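 Compounds, tested up to 114 microM, were incubated for 15 minutes with 25 nM unlinked NS2B-NS3 protease at pH 8.0. Cleavage of 1.5 microM Rhodamine110 substrate was then followed by fluorescence for 15 minutes.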

[3] = system: Zika virus NS2B-NS3 protease (unlinked complex); assay: Primary screen GU Rhodamine qHTS for Zika virus inhibitors: Unlinked NS2B-NS3 protease assay (AID 1347159); settings: Recombinant ZIKV NS2B-NS3 protease, Rhodamine110 substrate fluorescence; series mostly up to 107 µM; note: nearly all actives have a fitted effect of over 60% in size; note: potency is the fitted concentration of half-maximal effect
In short: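 Percent inhibition derives from the 15-min fluorescence change (ex 480, em 540 nm), normalized to no-enzyme and no-inhibitor wells. Reactions contained 25 nM NS2B-NS3 complex and 1.5 microM substrate in 10 mM Tris-HCl pH 8.0.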

[4] = system: Zika virus NS2B-NS3 protease (linked construct); assay: Primary screen NINDS Rhodamine qHTS for Zika virus inhibitors (AID 1347160); settings: purified NS2B-NS3 protease, Rhodamine110 substrate fluorescence; series mostly up to 33.1 µM; note: nearly all actives have a fitted effect of over 55% in size; note: potency is the fitted concentration of half-maximal effect
In short: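 In 10 mM Tris-HCl pH 8.0 containing 0.01% Tween 20, linked NS2B-NS3 protease (25 nM final) is exposed to test compounds for 15 min. Cleavage of 1.5 microM Rhodamine110 substrate is tracked by fluorescence over 15 min.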

[5] = Confirmatory screen NINDS Rhodamine qHTS for Zika virus inhibitors (AID 1347161); settings: purified enzyme assay, Rhodamine110 substrate fluorescence, 15 min; series mostly up to 114 µM; note: potency is the fitted concentration of half-maximal effect; nearly all actives have a fitted effect of over 60% in size
In short: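 Kinetic fluorescence (Ex 480 nm, Em 540 nm) over 15 min with 1.5 microM Rhodamine110 peptide and 25 nM linked protease.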

[6] = system: Zika virus NS2B-NS3 protease (linked); assay: 384 well plate NINDS AMC confirmatory qHTS for Zika virus inhibitors (AID 1347163); settings: Recombinant NS2B-NS3 protease, Ac-VKTGKR-AMC fluorescence; series mostly up to 100 µM;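 note: linked protease at 5 30 or 60 nM final depending on run; fluorescence of AMC released from Ac-VKTGKR-AMC peptide cleaved by the protease; top concentration of the series differs between compounds; nearly all actives have a fitted effect of over 50% in size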
In short: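 Linked protease 5/30/60 nM final; cpds up to 1 mM final, ~15 min preinc. Substrate Ac-VKTGKR-AMC 30 microM final. RT, dark, 25 min; FI ex 355/em 460; normalized to no-enzyme/no-inhibitor ctrls.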

[7] = system: Zika virus NS2B-NS3 protease (linked construct); assay: 384 well plate NINDS Rhodamine confirmatory qHTS for Zika virus inhibitors (AID 1347164); settings: rhodamine-110 peptide substrate fluorescence; series mostly up to 100 µM;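 note: fluorescence from protease cleavage of Ac-LKRR-rhodamine 110 substrate; top concentration of the series differs between compounds; nearly all actives have a fitted effect of over 65% in size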
In short: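 Fluorescence read at ex 485 nm/em 538 nm, 25 min after adding 10 microM Ac-LKRR-Rd substrate at room temperature in the dark; signal normalized to no-enzyme and no-inhibitor controls. Enzyme final 5, 30 or 60 nM; compounds, ~15 min preincubation.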

[8] = Vero cells viability qHTS for Zika virus inhibitors (AID 1347167); settings: cytotoxicity counter-screen (Zika); series mostly up to 45.9 µM
In short: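 Cells seeded at 2.5 x 10^5 cells/mL in DMEM with 4% FBS and attached overnight at 37 degrees C, then exposed to compound for 24 to 48 hours. Viability read as ATP content by CellTiter Glo luminescence.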

[9] = P-glycoprotein substrates identified in KB-8-5-11 adenocarcinoma cell line, qHTS therapeutic library screen (AID 1346987); settings: KB-8-5-11 (P-gp overexpressing) viability, CellTiter-Glo, 72 h; series mostly up to 44.5 µM; note: nearly all actives have a fitted effect of over 65% in size
In short: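 P-gp-mediated resistance screen: KB-8-5-11 cells treated 72 h with compounds in dose-response. CellTiter-Glo viability.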

[10] = system: Zika virus NS2B-NS3 protease (unlinked complex); assay: Confirmatory screen GU AMC qHTS for Zika virus inhibitors (AID 1347153); settings: Recombinant NS2B-NS3 protease, AMC substrate fluorescence; series mostly up to 111 µM;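 note: enzyme at 25 nM with substrate at 10 µM below its Km of 18.3 µM; potency is the fitted concentration of half-maximal effect; nearly all actives have a fitted effect of over 70% in size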
In short: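 Compounds were preincubated 15 min at room temperature with 25 nM noncovalent NS2B-NS3 protease at pH 8.0; AMC substrate added at 10 microM and 15-min fluorescence gain (340/450 nm) converted to percent inhibition, fitted 4-parameter.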

COc1cc(Nc2nc3ccccc3nc2NS(=O)(=O)c2cccc(NC(=O)c3ccc(C)c(OC)c3)c2)cc(OC)c1
Potency [1]: 13.9 µM (active)
Potency [2]: 1.39 µM (active)
Potency [3]: 3.55 µM (active)
Potency [4]: 7.94 µM (active)
Potency [5]: 1.97 µM (active)
Potency [6]: inactive
Potency [7]: inactive
outcome [8]: inactive

CC1=C[C@H]2[C@@H](CC1=O)[C@H](C)C[C@H](O)[C@H]2C(C)C
Potency [9]: inactive
Potency [4]: inactive

O=C(O)CC1CCC(c2ccc(-c3ccc(Nc4ccc(C(F)(F)F)nc4)cn3)cc2)CC1 (stereo not given)
Potency [10]: 44.1 µM (active)
Potency [2]: 4.41 µM (active)
Potency [3]: 6.31 µM (active)
Potency [4]: 10 µM (active)
Potency [5]: 4.41 µM (active)
Potency [7]: inactive
outcome [8]: inactive

C=CCC/C=C/C#CCCCCCCCC[C@H]1C(=O)O[C@H](C)[C@@H]1O
Potency [9]: inactive
Potency [4]: inactive

C=C1C(O)CCC2(C)CC3(OC)OC(=O)C(C)=C3CC12 (stereo not given)
Potency [9]: inactive
Potency [4]: inactive

Nc1nc(COC(=O)c2ccc([N+](=O)[O-])cc2)nc(Nc2ccccc2)n1
Potency [3]: inactive

CC(O)/C=C/C1(O)C(C)C(O)C(O[C@@H]2O[C@H](CO)[C@@H](O)[C@H](O)[C@H]2O)CC1(C)C (stereo not given in full)
Potency [9]: inactive
Potency [4]: inactive

CC1=C2C(=O)C=C(CO)C2C2OC(=O)C(CS(=O)(=O)O)C2C(OC(=O)Cc2ccc(O)cc2)C1 (stereo not given)
Potency [9]: inactive
Potency [4]: inactive

O=C(O)C[C@H]1CCC(=O)[C@@H]1C/C=C\CCO
Potency [9]: inactive
Potency [4]: inactive

C/C(=C\CCC(C)(C)O)CCO[C@@H]1O[C@H](CO[C@@H]2O[C@@H](C)[C@H](O)[C@@H](O)[C@H]2O)[C@@H](O)[C@H](O)[C@H]1O
Potency [9]: inactive
Potency [4]: inactive

CC(C)(O)C1CCC2(C)CCCC(C)(O)C2C1 (stereo not given)
Potency [3]: inactive
Potency [4]: inactive

COc1cn(-c2ccc(-n3cccn3)cc2F)nc(-c2ccnn2-c2ccccc2)c1=O
Potency [3]: inactive
Potency [4]: inactive

O=C1C[C@@]2(C(=O)N1)C(=O)N(Cc1ccc(Br)cc1F)C(=O)c1cccn12
Potency [4]: inactive

CC(CNS(=O)(=O)C(C)C)c1ccc(-c2ccc(C#N)cc2)cc1 (stereo not given)
Potency [4]: inactive

CC(=O)NCC1CN(c2ccc(-c3ccc(CNCc4cn[nH]n4)cc3)c(F)c2)C(=O)O1 (stereo not given)
Potency [3]: inactive
Potency [4]: inactive

O=c1[nH]ccc2nc(-c3ccc(CN4CCC(c5nc(-c6ccccn6)n[nH]5)CC4)cc3)c(-c3ccccc3)cc12
Potency [4]: inactive

CC(=O)OC1CC(C(C)(C)O)OC2CCC3(C)OC4=C(C(=O)C=C5C(C)C(OC(C)=O)C6(C)C(C)OC546)C(O)C3C12C (stereo not given)
Potency [3]: inactive
Potency [4]: inactive

CCc1cc(CC[C@]2(C3CCCC3)CC(O)=C(Cc3nc4nc(C)cc(C)n4n3)C(=O)O2)cc(CC)n1
Potency [3]: inactive
Potency [4]: inactive

CCC(C)C1NC(=O)C2C(C)CCN2C(=O)C(CC(O)CO)OC(=O)CCNC(=O)C(C)N(C)C(=O)C(C(C)C)N(C)C1=O (stereo not given)
Potency [3]: inactive
Potency [4]: inactive

Cc1ncc(Cl)cc1NCc1ccc(C(=O)NC(CC2CCCC2)C(=O)NC2CC2)s1 (stereo not given)
Potency [3]: inactive
Potency [4]: inactive

O=C(CCCCC1CCCCC1)N1CCC(c2cnc[nH]2)CC1
Potency [3]: inactive
Potency [4]: inactive

C/C(=C\C(=O)C(C)C1CCC2C3=C(CCC21C)C1(C)CCC(=O)C(C)(C)C1(O)CC3)C(C)(C)O (stereo not given)
Potency [4]: 14.1 µM (active)

Cc1ccc2nc(NC(=O)CSc3nc4c(c(=O)n3-c3ccc(F)cc3)SCC4)sc2c1
Potency [4]: inactive

COc1c2cc(c(O)c1OC)CCCCC(O)CCc1ccc(O)c-2c1 (stereo not given)
Potency [3]: inactive
Potency [4]: inactive

CN1C(=O)N(c2cc(Cl)cc(Cl)c2)C(=O)[C@@]1(C)Cc1ccc(Br)cc1
Potency [3]: inactive
Potency [4]: inactive

CCC/C=C1\OC(=O)C2=C1CCC(O)C2O (stereo not given)
Potency [3]: inactive
Potency [4]: inactive

COC(=O)C1C(c2ccc(O)cc2)C(C(=O)O)C1c1ccc(O)cc1 (stereo not given)
Potency [3]: inactive
Potency [4]: inactive

C=C1CCC2[C@@](C)(C(=O)O)CCC[C@@]2(C)[C@@H]1CCc1ccoc1 (stereo not given in full)
Potency [3]: 10 µM (active)

C=C[C@]1(C)C[C@@H](OC(=O)CSC2C[C@H]3CC[C@@H](C2)N3C)[C@]2(C)[C@H](C)CC[C@]3(CCC(=O)[C@H]32)[C@@H](C)[C@@H]1O (stereo not given in full)
Potency [3]: inactive
Potency [4]: inactive

N#Cc1cccc(-c2c[nH]c3ncnc(N4CCOCC4)c23)c1
Potency [3]: inactive
Potency [4]: inactive

Cc1cc(OCCN2CCOCC2)nn1-c1ccc2ccccc2c1
Potency [3]: inactive
Potency [4]: inactive

C=C1CC2C(C)(CCC(=O)O)C(C(C)(C)O)CCC2(C)C2(C(=O)OC)C(=O)C(C)(O)C(=O)C12C (stereo not given)
Potency [3]: inactive
Potency [4]: inactive

Cc1ccccc1-c1cc(N2CCN(C)CC2)ncc1N(C)C(=O)C(C)(C)c1cc(C(F)(F)F)cc(C(F)(F)F)c1
Potency [3]: inactive
Potency [4]: inactive
